The source of these data is PubChem BioAssay AID624331 (National Center for Advancing Translational Sciences (NCATS), 2012).

Inconclusive results are not listed. Activity calls are given as the source filed them. Calls come from the whole dose curve; as a rule, active = well fitted activation curve with a large enough effect; inconclusive = small, poorly fitted or top-dose-only effect; inactive = no such curve, though single readings can be large or run the other way.

The nature of the test: qHTS assay for re-activators of p53 using a Luc reporter: Hit Validation with no p53 Expressed. To be noted: p53-null cells, luciferase reporter counter-screen; series mostly up to 46.1 µM. The source says:
The p53 tumor suppressor plays a key role in suppression of tumorigenesis and in human carcinogenesis. It is frequently found inactivated in human cancers, mainly by point mutation. These point mutations are found in a wide variety of human cancers and a majority of them affect the DNA binding domain of the protein. The point mutations either alter native p53 conformation or abolish DNA contact. Additionally, cancer cells with p53 mutations are more resistant to chemo-radiation therapies.
This counter screen was run against the hits identified from the primary screen. It uses a cell line that was not transfected with p53. Compounds that show activity in this counter screen show unspecific activation of the assay system and are excluded from further consideration.
NIH Chemical Genomics Center [NCGC]
NIH Molecular Libraries Probe Production Centers Network [MLPCN]
Assay Provider (PI): Yi Sung, University of Michigan at Ann Arbor
5ul of 1000 cells per well are dispensed in all wells except column 4, into white solid-bottom TC-treated Kalypsys plates. The cells are kept in Opti-MEM and supplemented with 10% FBS and dispensed using a Multidrop (Thermo). Then using the Kalypsys pin-tool, 23nl of compounds are pinned. The compounds are starting concentration at 10mM, with 1:5 dilution, 4 points, and the control compound nocodazole is pinned in column 1 at 25mM, 1:3 dilution, in duplicate, 25mM nocodazole is pinned in column 2. Please note, all concentrations are working concentrations. 5ul of 1pM purified luciferase enzyme is dispensed using the Kalypsys dispenser in column 4. Plates are incubated for 24 hrs at 37 deg C, 5% CO2, and 95% humidity. Then 4ul of the detection reagent Amplite (ABD Bioquest) is added using the Kalypsys dispenser. Plates are incubated for 10 min at ambient room temperature and are then read on the ViewLux (Perkin Elmer) using a clear filter for a luminescent read-out.
(qHTS replaces the single test concentration by a dilution series.)
For the molecule `N#Cc1cc2c(nc1SCC(=O)Nc1ccc(Cl)cc1)C1CCN2CC1`, the molecule was classed as inactive.

Turning to `Cc1cc(N2C(=O)C3CCCN3C2c2sccc2C)no1` (configuration not stated), the molecule was classed as inactive. To `Nc1c(C(=O)NCc2ccco2)c2nc3ccccc3nc2n1Cc1ccc(F)cc1` belongs “inactive”.

Consider `O=C(N/N=C/c1c(O)n(Cc2ccccc2)c(=O)[nH]c1=O)c1ccccc1`, for which the call was inactive. The entry for `CC1CCCCC1NC1CCN(C)CC1` (configuration not stated) is “inactive”. To `CCCCCCOc1ccc(CN2CCN(C)CC2)cc1` belongs “inactive”; to `COc1ccc(NC(=O)C2C3CCC(O3)C2C(=O)O)c(OC)c1` (configuration not stated), “inactive”; to `COC(=O)C1=C(c2ccc(F)cc2OCc2ccccc2)C[C@@H]2CC[C@H]1N2C(=O)NCCOc1ccc(OC)cc1`, “inactive”. As to `C=C(C)C(Cc1c(OC)ccc(C(=O)/C=C/c2ccc(O)cc2)c1O)OO` (configuration not stated), the molecule was called inactive. The entry for `N#Cc1cc2c(nc1SCC(=O)Nc1cc(Cl)ccc1Cl)C1CCN2CC1` is “inactive”. Consider `N=C1c2ccccc2CN1CC(=O)c1ccccc1`, for which the molecule was classed as inactive. In the case of `COc1ccc(CN2CCNCC2)cc1`, the molecule was classed as inactive. To `CN(C)P(=O)(C(Cl)=C(N1CCCCC1)N1CCCCC1)N(C)C` belongs “inactive”; to `Nc1ccccc1N=Cc1c(O)n(CCC2=CCCCC2)c(=O)[nH]c1=O`, “inactive”.

On to `O=C(N/N=C/c1c(O)n(C2CC2)c(=S)[nH]c1=O)c1ccccc1`, for which the outcome was inactive. On to `O=C(c1cc2c(s1)CCCC2)N1CCC2(CC1)OCCO2`, for which the result was inactive. In the case of `COC(=O)C1=C(c2cccc(C#N)c2)C[C@@H]2CC[C@H]1N2C(=O)NC1CC1`, the molecule was called inactive.
